According to the OligoGym collection:
Further: reference of the scale not given here.

Each sequence was assayed against CIRBP (assay: pooled miR-30 sensor sort-seq; sequence = guide strand). Details: shRNA.
In the case of TGTCGTAACTGTCTCTGTAGGA, the sensor-assay potency score (higher = more potent) is reported as 0.291.
Work on TCTTTCACAACCACCACTTCAG yielded a sensor-assay potency score (higher = more potent) of -0.118.
For ACTGTCGTAACTGTCTCTGTAG, the sensor-assay potency score (higher = more potent) was -0.226.
TGAGAAGACCTGCTCCAGCGAC was tested, and the sensor-assay potency score (higher = more potent) was -1.23.
With TAGCGTCGTCAATGTTCTCAAA the sensor-assay potency score (higher = more potent) was -1.03.
In the case of TCACTGTAGCCACCACTCTGAC, the sensor-assay potency score (higher = more potent) is reported as -1.45.
In the case of TTTCACAACCACCACTTCAGAG, the sensor-assay potency score (higher = more potent) is reported as -0.729.
For TTGGTGTCAAAACTCAGCCCTC, the sensor-assay potency score (higher = more potent) was -0.687.

The sequences below were run against CLCN5 in the same assay as above. Details: shRNA.
Sequence TTCCACAGTCATACTGTCCTGA has a sensor-assay potency score (higher = more potent) of 0.719.
In the case of TTCCTGTATTTGTTGAAGCAGT, the sensor-assay potency score (higher = more potent) is reported as -0.859.
TTTTATTGGTAATCTCTCGGTG showed a sensor-assay potency score (higher = more potent) of -0.249.
In the case of AAAAGCATCACTCACACTGTGA, the sensor-assay potency score (higher = more potent) is reported as -0.413.
Sequence TTGATAACCAGAGTCCACTTAC has a sensor-assay potency score (higher = more potent) of -0.327.
Work on TATAGTAATGACAATTTTCAGT yielded a sensor-assay potency score (higher = more potent) of -0.57.
With TATAACAGGATACTTGCCCAAC the sensor-assay potency score (higher = more potent) was -1.3.
With TTTAACACATCCTTTTTGGTAA the sensor-assay potency score (higher = more potent) was -0.176.
In the case of TTTGTCTCTCTCTTCAAAGGTG, the sensor-assay potency score (higher = more potent) is reported as -0.196.
Sequence TATATGCTTTAACACATCCTTT has a sensor-assay potency score (higher = more potent) of -1.04.
With TGCTATAGCACCAACAGCCATG the sensor-assay potency score (higher = more potent) was -1.3.
In the case of TCAAACCAGCTAACGAACCTGA, the sensor-assay potency score (higher = more potent) is reported as -0.258.
With TTGAAATCATCATAGGTCCCTA the sensor-assay potency score (higher = more potent) was -0.0127.
In the case of TTGAGGGGAAAATAGTAGCTGA, the sensor-assay potency score (higher = more potent) is reported as -0.729.
TTTATTGGTAATCTCTCGGTGC was tested, and the sensor-assay potency score (higher = more potent) was 0.182.
With TATAGCACCAACAGCCATGCTA the sensor-assay potency score (higher = more potent) was -0.0804.
For TTTGCTTGTGTTGAAACGGTTC, the sensor-assay potency score (higher = more potent) was -0.272.
With TCTTATGAGCAAACTCTTCTTT the sensor-assay potency score (higher = more potent) was -0.0775.
TAGCTGACCTCTTCAAGGCTGA gave a sensor-assay potency score (higher = more potent) of -0.234.
TTAAGTCTGTCATCCAATGAGC was tested, and the sensor-assay potency score (higher = more potent) was -1.29.
For TTTCATCACATCCATTGCCAGG, the sensor-assay potency score (higher = more potent) was -1.34.

These sequences were tested against CLDN16 in the same assay as above. Details: shRNA.
With AAATATATTGTGCAAAACCAAA the sensor-assay potency score (higher = more potent) was -1.81.
With AATATCTGCAGTAATCATCAAC the sensor-assay potency score (higher = more potent) was -0.661.
With TTCTCTCAGGTCCAACATCTTT the sensor-assay potency score (higher = more potent) was -1.61.
For TTTGTGACGCATTCCCACCAGA, the sensor-assay potency score (higher = more potent) was -0.822.
TAGAATATCTGCAGTAATCATC was tested, and the sensor-assay potency score (higher = more potent) was -0.742.
Sequence TTAAAAAGATATAAGCAGCAGG has a sensor-assay potency score (higher = more potent) of -0.367.
Sequence TCTGCAGTAATCATCAACGCTC has a sensor-assay potency score (higher = more potent) of -0.0383.
With TACACATCAACAGCATACCACA the sensor-assay potency score (higher = more potent) was -1.23.
For TAGAACGTTCCACATACACATC, the sensor-assay potency score (higher = more potent) was -1.34.
AAGAATAATACAAACAGGCTGT gave a sensor-assay potency score (higher = more potent) of 0.277.
Sequence TACATTTTGGCCGTCTCTGTGC has a sensor-assay potency score (higher = more potent) of -0.539.
